Screening results: PubChem BioAssay, National Center for Advancing Translational Sciences (NCATS)
Many of the other results were omitted from the sample, so hits are more common in it than they were.
Pf Dd2 inh: qHTS Primary assay for Inhibitors of Plasmodium falciparum Dd2 growth in vitro. P. falciparum Dd2 growth, SYBR Green, 72 h. Potency, µM (highest dose often 28.9 µM), for the others: at the top dose activity, negative = inhibition, hits mostly inhibitors. 120,000 compounds, 4.3% hits; active means well fitted inhibition curve with a large enough effect;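 further: plate controls were DMSO vehicle for no effect and reference drug for full effect; nearly all actives have a fitted effect of over 65% in size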
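Infected erythrocytes (Dd2, 0.3% parasitemia, 2.5% hematocrit final) are added to compound in RPMI-1640/Albumax II medium, grown 72 h at 37C in low oxygen, then lysed with saponin/Triton-X containing SYBR Green and read by fluorescence.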
An asterisk follows results filed as active; i = inactive; [ ] = another dose, or the depositor's remark. Potency means the concentration at half of the fitted maximal effect.

SMILES | Pf Dd2 inh
CC(C)C1=NOC2(CCN(C(=O)c3ccc(Cl)cc3)CC2)C1 | 0%
Cn1c(Cn2ccnc2)nnc1C1CC(NC(=O)c2ccsc2)C1 (stereo not drawn) | -9%
COc1ccc(-c2cc(-c3ccccc3)nc(SCC(=O)Nc3ccccc3F)c2C#N)cc1 | 22%
CCOc1cccc2sc(NC(=O)c3ccc(S(=O)(=O)N4CCCCC4C)cc3)nc12 (stereo not drawn) | -7%
COCCNC(=O)[C@H]1CN2CCC1C[C@@H]2Cn1cc(-c2ccc(OC)cc2)nn1 (stereo partly drawn) | 6%[44.1 µM]
Cc1noc(C)c1Cc1c(C(=O)N2CCC(C3CCNC3)CC2)noc1C (stereo not drawn) | 3%
Cc1cc(C)cc(C(=O)NCc2nnc3ccc(-c4ccccc4)nn23)c1 | i
CCCNC(=O)CC1CCCN(c2cnn(CC3CC3)c(=O)c2)C1 (stereo not drawn) | -3%
c1cc(N2CCOCC2)ncc1-c1noc([C@@H]2CCCN2)n1 | i
CCOc1ccc(CC(=O)N2CCC[C@H]2c2nc(-c3ccccc3)no2)cc1OCC | -32%
COc1ccc(Cn2nc(C3CC3)nc2-c2c(F)cccc2Cl)cc1 | -21%
COc1ccc(NCc2cc3cc4c(cc3n(CC(=O)Nc3cc(C)cc(C)c3)c2=O)OCO4)cc1 | -6%
C=CCOC(=O)C1=C(C)N=C2SC=C(CC(=O)N3CCCC3)N2C1c1ccccc1Cl (stereo not drawn) | -24%
c1cc2nsnc2cc1CN1CCCN(C2CCCC2)CC1 | -23%
CC(C)(C)c1nc(C(=O)NCc2ccc(F)cc2)n2ccccc12 | -10%
c1cncc(Nc2cc3c(cn2)CN(Cc2ccsc2)CCN3)c1 | 8.9µM*
CN(Cc1ccccc1)C(=O)C(=O)Nc1ccc2nc3n(c(=O)c2c1)CCCCC3 | i
CCN(CC)c1cc(C)c2cc(NC(=O)c3cccc(OC)c3)ccc2n1 | i
O=C(c1ccc2c(c1)N(Cc1ccc(F)cc1Cl)C(=O)c1ccccc1S2)N1CCC2(CC1)OCCO2 | i
COc1ccc(-c2cc(-c3cnn(C)c3)cn3cncc23)cn1 | 10µM*
CC(C)c1ccc(N2C(=O)CSC23C(=O)N(Cc2cccc(F)c2)c2ccccc23)cc1 (stereo not drawn) | -13%
CCc1cccc(C)c1NC(=O)CCS(=O)(=O)c1cc(Br)cc2c1N(C(=O)C1CC1)CC2 | -19%
O=C(c1ccn[nH]1)N1CCN(Cc2cn3ccccc3n2)CC(O)C1 (stereo not drawn) | -10%
COCCCNC(=O)N1CCCCC1c1nc(CCOc2cccc(C)c2)no1 (stereo not drawn) | -25%
COc1ccc(Br)cc1CNC(=O)c1ccc(-n2c(C)cc3c2CCC(C)C3)cc1 (stereo not drawn) | 13µM*
SMILES | Pf Dd2 inh
COc1ccc(C(=O)N2CCN(C(=O)COc3ccc(C)cc3)CC2)cc1OC | 24%
OCC1(CNCc2cccnc2)C[C@@H](O)[C@@H](O)C1 (stereo partly drawn) | -4%[44.1 µM]
CN1Cc2ncnc(NCC3CC3)c2CN(c2ccccc2)C1=O | 1%[44.1 µM]
COc1ccc(-c2noc(-c3cccn3CC(=O)N3CCN(c4ccccc4F)CC3)n2)cc1F | 2.5µM*
CC(C)N1C(=O)C2(CCCC2)C1C(=O)NCCCN1CCCC1 (stereo not drawn) | -6%
Cc1nn(CCC#N)c(C)c1[C@@H]1C=C[C@@H](NS(=O)(=O)c2cccs2)C1 | -18%[44.1 µM]
Cc1ccc2nc(-c3cccs3)c(Nc3ccc4c(c3)OCCO4)n2c1 | 16%
c1ccc2ncc(CN3CC[C@H](c4nc5ccccc5[nH]4)C3)cc2c1 | 11µM*
Cc1ccc(CN2CCCCCNC(=O)[C@@H]3CCC[C@@H]32)s1 | -17%
Cc1noc(-c2cn(C3CCN(C(=O)c4ccccc4)CC3)nn2)n1 | 7%
COc1cccc(CNC(=O)c2ccc3c(c2)N(Cc2ccc(F)cc2Cl)C(=O)c2ccccc2S3)c1 | 11µM*
CC(=O)Nc1ccc(C(=O)N2CCC3(CC2)N=C(c2cccc(Br)c2)NO3)cc1 | 11µM*
COc1ccc(CCNc2ncnc3c2CN(C2CCCC2)C(=O)CN3C)cc1 | -15%
Cn1cc(CN2CCN(Cc3cccc(F)c3)CC2)ccc1=O | i
CCN1C(=O)C2CC3(CCN(C(=O)NC)CC3)CN2C1=O (stereo not drawn) | 10%
Cn1nc(C(=O)NC2CCCc3c2[nH]c2ccccc32)c2ccccc2c1=O (stereo not drawn) | 7.1µM*
COCC(=O)N[C@H]1C[C@H]2C(=O)Nc3ccc(/C=C/c4ccccc4)cc3C(=O)N2C1 | -11%[44.1 µM]
CCNC(=O)Cc1ccc(N(Cc2ccc(C)cc2)C(=O)c2ccco2)cc1 | i
Cn1cccc1C(=O)NCC(=O)N1CCCCCCNC(=O)CC1c1ccccc1 (stereo not drawn) | 14%
O=C(Nc1nc2n(n1)C(c1ccccc1)C=C(c1ccccc1)N2)c1ccc(Cl)c([N+](=O)[O-])c1 (stereo not drawn) | 8.9µM*
COc1ccc(-c2cc(N3CCC(NC(=O)c4ccc(F)cc4Cl)CC3)n[nH]2)cc1 | i
O=C(c1ccco1)N1CC2CC(C1)[C@H]1CCCC(=O)N1C2 (stereo partly drawn) | -5%
